Experimental data taken from PubChem BioAssay (NCATS).
Records with an inconclusive call do not appear. Activity calls are given as the source filed them. Calls come from the whole dose curve; as a rule, active = well fitted inhibition curve with a large enough effect; inconclusive = small, poorly fitted or top-dose-only effect; inactive = flat fitted curve, though single readings scatter.

How the values were obtained:
Assay in all cases: qHTS profiling for inhibitors of Plasmodium falciparum proliferation (AID 504749); note: nearly all actives have a fitted effect of over 60% in size
Conditions in all cases: P. falciparum in erythrocytes, SYBR Green DNA, 72 h; series mostly up to 28.7 µM
3D7 = tested on: 3D7
Procedure, shortened: (§1)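 Quantitative HTS: compounds pinned into medium, infected erythrocytes added (0.3% parasitemia, 2.5% hematocrit), 72 h culture at 37 C under 5% CO2. Saponin/Triton lysis with SYBR Green I, overnight RT, then fluorescence read.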

AS120 = tested on: AS120
Procedure, shortened: as §1

ATS95 = tested on: ATS95
Procedure, shortened: as §1

CP191 = tested on: CP191
Procedure, shortened: as §1

CP211 = tested on: CP211
Procedure, shortened: as §1

CP215 = tested on: CP215
Procedure, shortened: as §1

CP247 = tested on: CP247
Procedure, shortened: as §1

CP250 = tested on: CP250
Procedure, shortened: as §1

CP256 = tested on: CP256
Procedure, shortened: as §1

CP262 = tested on: CP262
Procedure, shortened: as §1

CP297 = tested on: CP297
Procedure, shortened: as §1

CP335 = tested on: CP335
Procedure, shortened: as §1

Dd2 = tested on: Dd2
Procedure, shortened: as §1

ECU = tested on: ECU
Procedure, shortened: as §1

GB4 = tested on: GB4
Procedure, shortened: as §1

N140 = tested on: N140
Procedure, shortened: as §1

P93_24 = tested on: P93_24
Procedure, shortened: as §1

PAD = tested on: PAD
Procedure, shortened: as §1

TAB113 = tested on: TAB113
Procedure, shortened: as §1

TAB165 = tested on: TAB165
Procedure, shortened: as §1

Measured: Potency

CC(=O)OCC(=O)[C@@]1(O)CCC2C3CCC4=CC(=O)CC[C@]4(C)C3=CC[C@@]21C (some centres undefined)
inactive: all assays above

CNCC(=O)NC(CCCN=C(N)N)C(=O)NC(C(=O)NC(Cc1ccc(O)cc1)C(=O)NC(C(=O)NC(Cc1cnc[nH]1)C(=O)N1CCCC1C(=O)NC(C)C(=O)O)C(C)C)C(C)C (centres undefined)
inactive: all assays above

CC(N)C(=O)NCC(=O)NC1CSSCC(C(=O)O)NC(=O)C(CO)NC(=O)C(C(C)O)NC(=O)C(Cc2ccccc2)NC(=O)C(C(C)O)NC(=O)C(CCCCN)NC(=O)C(Cc2c[nH]c3ccccc23)NC(=O)C(Cc2ccccc2)NC(=O)C(Cc2ccccc2)NC(=O)C(CC(N)=O)NC(=O)C(CCCCN)NC1=O (centres undefined)
inactive: all assays above

O=C(O)c1ccccc1-c1c2cc(Br)c(=O)c(Br)c-2oc2c(Br)c(O)c(Br)cc12
not listed: CP297
inactive: all other assays above

CC1(C)C(/C=C/C=C/C=C/C=C2\N(CCCCS(=O)(=O)O)c3ccc4ccccc4c3C2(C)C)=[N+](CCCCS(=O)(=O)[O-])c2ccc3ccccc3c21
not listed: 3D7 | CP335
inactive: all other assays above

CCOC(=O)C(CS)NCCN[C@@H](CS)C(=O)OCC (some centres undefined)
inactive: all assays above

NC(=O)CCC1NC(=O)C(Cc2ccccc2)NC(=O)C(Cc2ccc(O)cc2)NC(=O)CCSSCC(C(=O)N2CCCC2C(=O)NC(CCCN=C(N)N)C(=O)NCC(N)=O)NC(=O)C(CC(N)=O)NC1=O (centres undefined)
inactive: all assays above

CC(C)CC(NC(=O)C(COC(C)(C)C)NC(=O)C(Cc1ccc(O)cc1)NC(=O)C(CO)NC(=O)C(Cc1c[nH]c2ccccc12)NC(=O)C(Cc1cnc[nH]1)NC(=O)C1CCC(=O)N1)C(=O)NC(CCCN=C(N)N)C(=O)N1CCCC1C(=O)NNC(N)=O (centres undefined)
not listed: TAB113
inactive: all other assays above

Cn1cc(O)nc1NC(=O)Nc1cccc(Cl)c1
not listed: CP191 | CP250 | CP256 | CP262 | GB4
inactive: all other assays above

O=C1/C(=C\c2cccs2)CCC/C1=C/c1cccs1
not listed: CP191 | CP335
inactive: all other assays above

C=CC1=C(C(=O)O)N2C(=O)[C@@H](NC(=O)C(N=O)c3csc(N)n3)[C@H]2SC1 (some centres undefined)
inactive: all assays above
